From PubChem BioAssay
Sampled rows, rich in hits. Any-hit rate of the full collection: about 19%.
TDP1 cell CPT: growth inhibition of DT40 Tdp1-/-;hTDP1 cells with camptothecin (screen for TDP1 inhibitors). Potency, µM (highest dose often 46.2 µM), actives largely listed as inhibitors. AID 686979. hit rate 12% among 420,000. chicken DT40 Tdp1-/-;hTDP1 cells + 20 nM CPT, ATP luminescence, 48 h; further: nearly all actives have a fitted effect of over 55% in size
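Chicken DT40 Tdp1-/- cells stably complemented with human TDP1 were seeded at 400 cells/well in medium containing 20 nM camptothecin, exposed to pin-transferred compounds, and grown at 37 °C for at least 48 hr. Viability was read as ATP luminescence.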
TDP1 cell noCPT: qHTS for Inhibitors of human tyrosyl-DNA phosphodiesterase 1 (TDP1): qHTS in cells in absence of CPT; DT40 Tdp1-/- hTDP1 cells, no CPT, ATP luminescence, 48 h; Potency, µM (doses to about 46.2 µM), most hits filed as inhibitors; hit rate 15% among 420,000; AID 686978, 2013; further: nearly all actives have a fitted effect of over 55% in size
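Luminescent ATP content (CellTiter-Glo) served as the growth readout. Knockout chicken DT40 cells expressing human TDP1 were exposed to compounds without camptothecin for a minimum 48 hr at 37 °C.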
HT1080 IDH1KD tx: kills HT-1080 cells with IDH1 knockdown; HT-1080 IDH1 knockdown viability, ATP luminescence, 48 h; Potency, µM (series often up to 46.1 µM), usual class: cytotoxic; hit rate 2% among 360,000
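Cytotoxicity counter-line: IDH1KD HT-1080, 48 h, CellTiter-Glo. Curves classed by r2, magnitude and activity.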
IL-1B inflam inh: inhibitors of inflammasome signaling (IL-1 beta secretion) | THP-1 LPS/ATP IL-1B secretion, AlphaLISA, 16 h; stronger effect = lower value | activity change, % at 57.5 µM | hit rate 4.7% among 360,000; in the data active means activity change below about -50%; inconclusive means mostly about -30% to -49%
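Secreted IL-1B measured by AlphaLISA bead assay after 16 h compound exposure of THP-1 cells; compounds (final up to 57.5 uM) added 1 h before LPS (250 ng/mL) and ATP (1.25 mM) stimulation; lower signal means less secretion.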
HT1080-NT tox: kills 2HG-producing HT-1080-NT fibrosarcoma cells; hit rate 1.6% among 360,000; AID 686970; HT-1080-NT fibrosarcoma viability, CellTiter-Glo ATP luminescence, 48 h; Potency, µM (doses to about 46.1 µM), hits mostly cytotoxic;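 further: NT is the 2HG producing partner of a matched IDH1 knockdown line; nearly all actives have a fitted effect of over 55% in size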
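Fibrosarcoma NT cells, 750 per well in 5% FBS RPMI, were exposed to compound for 48 hours. Viability: CellTiter-Glo luminescence.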
Each line names hits and unclear results; the compound was inactive in the other large screens. Unless noted, the call rests on the fitted dose curve; in most records, active means well fitted curve in the direction sought with a large enough effect; inconclusive means small, poorly fitted or top-dose-only effect, or another doubt; inactive means no such curve, though single readings can be large; an effect the other way counts as inactive or inconclusive.

CCn1cc(S(=O)(=O)c2ccc(C)cc2C)c(=O)c2cc(F)c(N3CCCCC3)cc21	TDP1 cell CPT inconclusive, TDP1 cell noCPT 23µM (no result: HT1080 IDH1KD tx, IL-1B inflam inh, HT1080-NT tox)
Oc1ccc(Nc2nc(-c3ccccc3O)nc3ccccc23)cc1	TDP1 cell CPT inconclusive, TDP1 cell noCPT inconclusive, IL-1B inflam inh -64.7, HT1080-NT tox inconclusive
COc1ccc(S(=O)(=O)N2c3ccccc3NC(=O)CC2C)cc1 (centres undefined)	none
CCCn1ccc2c(OCC(=O)Nc3ccc(NC(C)=O)cc3)cccc2c1=O	TDP1 cell CPT inconclusive, TDP1 cell noCPT inconclusive
Cc1nc(-c2ccc(S(=O)(=O)N3CCN(c4cc(Cl)ccc4C)CC3)cc2)co1	none (no result: HT1080 IDH1KD tx, IL-1B inflam inh, HT1080-NT tox)
COc1ccc(S(=O)(=O)N2CCc3ccccc32)cc1C(=O)O	none
CNc1cc(CSc2ccc(Cl)cc2)nc(C)n1	TDP1 cell CPT inconclusive, TDP1 cell noCPT inconclusive
COc1ccc2c(C=Nc3c(C)n(C)n(-c4ccccc4)c3=O)c(O)n(Cc3ccco3)c(=O)c2c1	TDP1 cell CPT 18µM, TDP1 cell noCPT inconclusive
O=C(/C=C/Sc1ccccc1)c1ccc(Cl)cc1	TDP1 cell CPT inconclusive, TDP1 cell noCPT 16.4µM, HT1080 IDH1KD tx 7.94µM, IL-1B inflam inh -99.0, HT1080-NT tox inconclusive
CN(O)/C=C/C(=O)c1ccc(Br)cc1	TDP1 cell CPT 16µM, TDP1 cell noCPT inconclusive, IL-1B inflam inh inconclusive
O=C(NCc1ccccc1OC(F)(F)F)C1CCC(=O)N(C2CC2)C1 (centres undefined)	none
Oc1c(C2=NCCNC(C(F)(F)F)=C2)ccc2ccccc12	HT1080 IDH1KD tx inconclusive, IL-1B inflam inh -108.9, HT1080-NT tox inconclusive
CCOC(=O)Nc1c(C(=O)OC)[nH]c2cc(OC)ccc12	TDP1 cell CPT inconclusive, TDP1 cell noCPT 21µM
Cc1ccc(S(=O)(=O)Nc2nc3ccccc3nc2NCc2ccco2)cc1	TDP1 cell CPT inconclusive, TDP1 cell noCPT inconclusive, HT1080 IDH1KD tx 10µM, HT1080-NT tox inconclusive
CCOc1ccc(NC(=O)OCCN2CCN(CCc3ccccc3)C(C)C2)cc1 (centres undefined)	TDP1 cell CPT inconclusive, TDP1 cell noCPT inconclusive, IL-1B inflam inh -69.8
CN(C1=C(N2CCCCC2)C(=O)c2ccccc2C1=O)c1ccccc1	TDP1 cell CPT 14.6µM, TDP1 cell noCPT 20.6µM, HT1080 IDH1KD tx inconclusive, IL-1B inflam inh -82.3, HT1080-NT tox inconclusive
CC1C(=O)N(Cc2cn(CCC3OCCCO3)nn2)CCS(=O)(=O)N1Cc1ccc(-c2cccc(CO)c2)cc1 (centres undefined)	TDP1 cell noCPT inconclusive
COc1ccccc1C(=O)Nc1ccc2oc(-c3ccc(F)cc3)nc2c1	TDP1 cell CPT 18µM, TDP1 cell noCPT inconclusive
CC(C)NC(=O)N(O)C1N(Cc2ccc3c(c2)OCO3)C(=S)SC1(C)C (centres undefined)	TDP1 cell CPT inconclusive, TDP1 cell noCPT 15µM
CCC1Oc2ccc(C)cc2N(CC(=O)NCC2CCCO2)C1=O (centres undefined)	HT1080-NT tox inconclusive
CC(=O)Nc1cccc(-c2csc(C(C)(NC(C)=O)c3ccccc3)n2)c1 (centres undefined)	TDP1 cell CPT 25.9µM, TDP1 cell noCPT inconclusive
COc1cc(C(=O)O[C@H]2CC(C)=CC[C@@]3(C)CC[C@@](O)(C(C)C)[C@H]23)ccc1O	TDP1 cell noCPT inconclusive
O=C(C[n+]1cc(-c2ccccc2)n2c1CCC2)OCc1ccccc1	none
O=C(CC1C(=O)NCCN1C1CCCC1)NCc1cccc(OC(F)(F)F)c1 (centres undefined)	none
O=C(COC(=O)c1ccccc1NCCO)NNC(=O)c1cccs1	TDP1 cell noCPT inconclusive
CCN(Cc1cc2cc(C)ccc2[nH]c1=O)C(=O)c1cccc(OC)c1	TDP1 cell CPT inconclusive, TDP1 cell noCPT inconclusive
CCc1ccc(Sc2cc(C(=O)NCCN3CCOCC3)c3ccccc3n2)cc1	TDP1 cell CPT inconclusive, TDP1 cell noCPT 15µM, IL-1B inflam inh inconclusive
Cn1c(SCC(=O)N2CCN(S(=O)(=O)c3ccccc3)CC2)nc2ccccc21	TDP1 cell noCPT inconclusive
CCOC1=C2[C@H](c3ccccc3F)N(S(=O)(=O)c3ccc(C)cc3)C[C@H]2n2c(=O)n(-c3ccccc3)c(=O)n2C1	none
CCOC(=O)C(CC)Sc1nnc2c3cc(C)ccc3n(C)c2n1 (centres undefined)	TDP1 cell CPT inconclusive, TDP1 cell noCPT inconclusive
COc1ccc(-c2nc3c4ccccc4[nH]c(=O)n3n2)cc1	TDP1 cell CPT inconclusive, TDP1 cell noCPT inconclusive, HT1080-NT tox inconclusive
CCCc1nc2ccccc2c(=O)n1NC(=O)c1c(O)c2cccc3c2n(c1=O)CCC3	TDP1 cell CPT inconclusive, TDP1 cell noCPT 16µM
COc1ccc(NC(=O)CN(c2ccc(C)cc2)S(=O)(=O)c2c(C)nn(C)c2C)cc1	none
COc1ccccc1N1Cc2ccccc2C1	TDP1 cell CPT 26µM, TDP1 cell noCPT 16µM
CN(C)CCN(C(=O)/C=C/c1cccs1)c1nc2ccc(F)cc2s1	TDP1 cell CPT 20.6µM, TDP1 cell noCPT 18.4µM, HT1080 IDH1KD tx inconclusive, IL-1B inflam inh -66.5, HT1080-NT tox inconclusive
Cc1cc(C)nc(SCc2nnc(SCC#N)n2-c2cccc(Cl)c2)n1	TDP1 cell CPT inconclusive, TDP1 cell noCPT 21µM
O=C(CSc1ccc(Cl)cc1)Nc1ccc(N2CCN(C(=O)c3ccc(Cl)cc3)CC2)cc1	TDP1 cell CPT 18µM, TDP1 cell noCPT 15µM, HT1080 IDH1KD tx inconclusive
CC(=O)Nc1ccccc1OCC(=O)N(Cc1ccccc1)C(C)C	TDP1 cell CPT 16.4µM, TDP1 cell noCPT 13µM
